Inconclusive results are not listed. Calls of active or inactive are those of the source. Unless noted, calls follow the shape of the dose curve; as a rule, active = well fitted curve in the direction sought with a large enough effect; inconclusive = small, poorly fitted or top-dose-only effect, or another doubt; inactive = no such curve, though single readings can be large; an effect the other way counts as inactive or inconclusive.
What was measured:
[1] = Cytometric Cell-Based qHTS for Inhibitors of the mTORC1 Signaling Pathway in MEF (Tsc2-/-, p53-/-) Cells (AID 2660); conditions: mTORC1 pathway cytometry; series mostly up to 38.3 µM;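 also: Tsc2 and p53 null MEFs carrying empty vector with compound for 24 h; percent of cells above a phospho-rpS6 to PI ratio cutoff in each well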
Outline: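 Immunofluorescence qHTS of rpS6 Ser235/236 phosphorylation: MEFs (Tsc2-/-, p53-/-) treated 24 h, 37 C, in DMEM + 10% FBS. Alexa-488 signal normalized to PI count, referenced to rapamycin (7.5 nM) and DMSO; PI cell number recorded for viability.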

[2] = High Content Imaging Cell-Based qHTS for Inhibitors of the mTORC1 Signaling Pathway in MEF (Tsc2-/-, p53-/-) Cells (AID 2666); conditions: series mostly up to 38.3 µM;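 also: percent of cells scored positive for phospho-rpS6 Ser235/236 immunostaining by imaging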
Outline: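 Inhibition of rpS6 phosphorylation is measured by immunofluorescence imaging in empty-vector Tsc2-/-, p53-/- mouse embryonic fibroblasts after 24 hrs compound exposure at 37 degree Celsius. Results are reported as % positive cells per well.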

[3] = High Content Imaging Cell-Based qHTS for Inhibitors of the mTORC1 Signaling Pathway in MEF Cells (AID 2667); conditions: series mostly up to 38.3 µM;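 also: Tsc2-/- p53-/- MEFs stably re-expressing wild-type Tsc2 exposed 24 h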
Outline: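 Fixed-cell imaging of phospho-S6 (Ser235/236, Alexa-488) after 24 hrs of compound treatment at 37 degree Celsius. Signal was normalized to Hoechst, and thresholds from the highest and lowest wells split cells into % active versus % non-active.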

[4] = Cytometry Cell-Based qHTS for Inhibitors of the mTORC1 Signaling Pathway in MEF cells (AID 2668); conditions: mTORC1 pathway readout; series mostly up to 38.3 µM;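 also: Tsc2-/- p53-/- mouse embryonic fibroblasts stably re-expressing wild-type Tsc2; percent cells positive for phospho-rpS6 Ser235/236 relative to propidium iodide stain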
Outline: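 Read-out: phospho-rpS6 Ser235/236 immunofluorescence normalized to propidium iodide intensity, scored as % active cells against a rapamycin (7.5 nM) threshold. Cells: Tsc2-/-, p53-/- MEFs stably expressing WT Tsc2, compound-treated 24 hrs at 37 degree Celsius.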

[5] = target: Ubiquitin carboxyl-terminal hydrolase 2 (Homo sapiens) (UniProt O75604); experiment: qHTS Validation Assay for Inhibitors of Ubiquitin-specific Protease USP2a Using CHOP2 as the Reporter (AID 463106); conditions: USP2a cleavage of CHOP2 reporter, enzymatic; series mostly up to 38.3 µM
Outline: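 Inhibition is expressed relative to NEM as the full-inhibition control, with concentration-response curves classed by fit quality, magnitude and activity. Enzyme (USP2 core, 10nM) meets 25nM Ub-CHOP2 after compound preincubation; readings are taken at 60min.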

[6] = target: DNA polymerase III PolC-type (Bacillus subtilis (strain 168)) (UniProt P13267); experiment: qHTS Validation Assay for the Inhibitors of DNA Replication in Gram-Positive Bacteria (AID 485295); conditions: Gram-positive bacterial DNA replication assay; series mostly up to 57.1 µM;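 also: reconstituted holoenzyme with PolC plus beta clamp SSB and primase; PicoGreen fluorescence of double-stranded DNA made on primed circular M13 template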
Outline: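 PicoGreen fluorescence (ex 480–485/em 535–540 nm) reports dsDNA synthesized on ssM13Gori template with dNTPs/NTPs. Enzyme: holoenzyme rebuilt from purified PolC, beta subunit, SSB and primase. Compound preincubated before substrate addition; RT throughout.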

[7] = target: Tumor susceptibility gene 101 protein (Homo sapiens) (UniProt Q99816); experiment: qHTS Validation Assay for Iinhibitors of HIV-1 Budding by Blocking the Interaction of PTAP/TSG101 (AID 485342; calls by dose curve); conditions: TSG101-PTAP binding, fluorescence polarization, 4-point titration; series mostly up to 115 µM
Outline: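 FP read-out: FITC-PTAP peptide, 50 nM final, binding Tsg101 binding domain, 10 uM final; 20 min r.t.; 10 mM HEPES pH 7.5, 0.15 M NaCl, 0.01% Tween 20, 3 mM EDTA, 0.1 mM TCEP.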

[8] = qHTS Validation Assay to Find Inhibitors of Chronic Active B-Cell Receptor Signaling (AID 485345; active = well fitted curve in the direction sought with a large enough effect in the main read-out, with a control signal flat, not every such curve was filed as active); conditions: ABC-DLBCL cells, chronic BCR signaling reporter, CBG luciferase; series mostly up to 46.1 µM
Outline: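 TMD8 ABC-DLBCL cells with dox-inducible green luciferase–IκBα fusion and red native luciferase; compounds 46 uM–3 nM, 4 h at 37C with doxycycline in 0.5% FBS IMDM. Green/red ratio normalized to basal and 10 uM MG-132.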

Measured: Potency

DNA polymerase III PolC-type (Bacillus subtilis (strain 168)), sequence (P13267 whole entry, looked up): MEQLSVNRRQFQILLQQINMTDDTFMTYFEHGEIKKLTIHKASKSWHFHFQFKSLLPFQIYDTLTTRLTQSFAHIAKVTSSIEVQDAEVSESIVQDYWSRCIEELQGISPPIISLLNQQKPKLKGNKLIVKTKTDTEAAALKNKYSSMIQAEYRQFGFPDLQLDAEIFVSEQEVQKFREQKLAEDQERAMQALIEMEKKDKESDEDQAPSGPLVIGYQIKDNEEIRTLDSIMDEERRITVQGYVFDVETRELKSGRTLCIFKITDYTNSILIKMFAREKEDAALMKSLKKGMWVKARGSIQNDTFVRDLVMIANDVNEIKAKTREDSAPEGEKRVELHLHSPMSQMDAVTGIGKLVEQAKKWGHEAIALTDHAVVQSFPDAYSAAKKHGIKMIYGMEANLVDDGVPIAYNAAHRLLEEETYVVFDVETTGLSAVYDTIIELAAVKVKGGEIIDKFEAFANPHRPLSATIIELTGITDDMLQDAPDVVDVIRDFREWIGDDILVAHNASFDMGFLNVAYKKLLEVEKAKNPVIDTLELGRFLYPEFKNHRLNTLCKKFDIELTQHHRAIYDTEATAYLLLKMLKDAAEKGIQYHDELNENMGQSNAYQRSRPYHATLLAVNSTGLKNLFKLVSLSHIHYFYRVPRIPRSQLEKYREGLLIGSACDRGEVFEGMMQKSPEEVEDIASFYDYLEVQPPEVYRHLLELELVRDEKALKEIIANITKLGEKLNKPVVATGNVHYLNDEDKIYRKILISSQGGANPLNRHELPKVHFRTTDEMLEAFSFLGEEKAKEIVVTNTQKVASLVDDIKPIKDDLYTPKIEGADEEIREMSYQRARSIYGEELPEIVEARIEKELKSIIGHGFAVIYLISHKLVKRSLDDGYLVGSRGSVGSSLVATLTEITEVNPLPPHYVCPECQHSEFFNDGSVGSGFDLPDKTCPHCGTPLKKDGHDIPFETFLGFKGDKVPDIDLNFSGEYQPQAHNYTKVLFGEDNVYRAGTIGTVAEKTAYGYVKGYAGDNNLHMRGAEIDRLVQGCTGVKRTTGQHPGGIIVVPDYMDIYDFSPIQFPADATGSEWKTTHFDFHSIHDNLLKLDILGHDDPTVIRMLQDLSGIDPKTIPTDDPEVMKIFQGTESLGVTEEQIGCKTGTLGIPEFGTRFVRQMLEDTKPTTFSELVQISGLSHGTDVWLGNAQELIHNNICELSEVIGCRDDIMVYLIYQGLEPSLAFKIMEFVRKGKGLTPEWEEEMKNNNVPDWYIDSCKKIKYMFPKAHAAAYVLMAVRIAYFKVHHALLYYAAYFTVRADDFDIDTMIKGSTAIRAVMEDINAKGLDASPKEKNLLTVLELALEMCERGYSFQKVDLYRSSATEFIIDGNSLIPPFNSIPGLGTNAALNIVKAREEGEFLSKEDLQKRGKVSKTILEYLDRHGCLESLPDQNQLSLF
Tumor susceptibility gene 101 protein (Homo sapiens), sequence (Q99816 whole entry, looked up, the tested form may be a part): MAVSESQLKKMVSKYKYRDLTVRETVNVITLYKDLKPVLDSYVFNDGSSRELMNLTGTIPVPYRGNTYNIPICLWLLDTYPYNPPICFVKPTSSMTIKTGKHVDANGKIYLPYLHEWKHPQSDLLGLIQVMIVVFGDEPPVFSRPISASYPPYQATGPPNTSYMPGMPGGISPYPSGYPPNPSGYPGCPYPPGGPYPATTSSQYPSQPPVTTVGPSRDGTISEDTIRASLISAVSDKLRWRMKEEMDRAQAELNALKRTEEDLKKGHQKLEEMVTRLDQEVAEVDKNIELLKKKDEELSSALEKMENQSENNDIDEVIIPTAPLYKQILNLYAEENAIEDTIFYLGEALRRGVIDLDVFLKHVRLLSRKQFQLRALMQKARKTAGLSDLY
Ubiquitin carboxyl-terminal hydrolase 2 (Homo sapiens), sequence (O75604 whole entry, looked up): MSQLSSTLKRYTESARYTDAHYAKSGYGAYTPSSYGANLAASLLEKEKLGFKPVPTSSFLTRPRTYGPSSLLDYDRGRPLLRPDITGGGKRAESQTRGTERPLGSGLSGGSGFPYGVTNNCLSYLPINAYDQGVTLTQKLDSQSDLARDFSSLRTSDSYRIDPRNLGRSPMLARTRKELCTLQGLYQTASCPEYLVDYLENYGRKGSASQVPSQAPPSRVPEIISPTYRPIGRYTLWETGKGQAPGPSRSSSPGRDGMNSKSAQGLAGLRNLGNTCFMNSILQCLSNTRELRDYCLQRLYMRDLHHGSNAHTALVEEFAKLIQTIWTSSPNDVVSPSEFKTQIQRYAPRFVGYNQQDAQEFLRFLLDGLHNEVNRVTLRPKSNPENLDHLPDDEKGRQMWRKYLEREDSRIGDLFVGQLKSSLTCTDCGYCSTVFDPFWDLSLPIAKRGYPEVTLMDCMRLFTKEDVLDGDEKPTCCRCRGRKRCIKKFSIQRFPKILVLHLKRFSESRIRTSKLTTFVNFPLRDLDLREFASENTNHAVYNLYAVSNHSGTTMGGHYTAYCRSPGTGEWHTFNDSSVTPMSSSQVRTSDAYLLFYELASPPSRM

CCCCCCCCCCCCCCSCC(=O)O
inactive: all assays above

Nc1ncnc2c1nc(Sc1ccc(Cl)cc1)n2[C@H]1OC2COP(=O)(O)O[C@@H]2C1O (some centres undefined)
not listed: [8]
inactive: all other assays above

CCCn1c(=O)c(C)cn2nc(N)nc12
inactive: all assays above

CN(C)CCC(c1ccc(Br)cc1)c1ccccn1 (centres undefined)
not listed: [7]
inactive: all other assays above

CC(O)C(O)[C@H]1CNc2nc(N)[nH]c(=O)c2N1 (some centres undefined)
inactive: all assays above

CC(C)NC[C@H](O)COc1cccc2ccccc12
inactive: all assays above

N=S(=O)(O)Cc1noc2ccccc12
inactive: all assays above

C=C1C[C@@]23CC[C@H]4[C@@](C)(CCC[C@@]4(C)C(=O)O)[C@@H]2CC[C@]1(O)C3
inactive: all assays above

CCCCCC(O)CCCC(=O)O (centres undefined)
inactive: all assays above

C[C@@]1(C2CCCC2)Cc2cc(OCC(=O)O)c(Cl)c(Cl)c2C1=O
inactive: all assays above

COc1ccccc1N1CCN(CCN(C(=O)c2ccc(F)cc2)c2ccccn2)CC1
inactive: all assays above

CC(=O)SC1CC2=CC(=O)CC[C@]2(C)C2CC[C@@]3(C)C(CC[C@@]34CCC(=O)O4)C12 (some centres undefined)
not listed: [7]
inactive: all other assays above

CSC(=N)N
inactive: all assays above

O=c1[nH]c(=O)c2nc3ccccc3nc2[nH]1
not listed: [7]
inactive: all other assays above

O=c1[nH]c(=S)[nH]c(-c2ccccc2)c1Cc1c(O)ccc2ccccc12
not listed: [6] | [8]
inactive: all other assays above

NOCC(=O)O
inactive: all assays above

O=S(=O)(c1cccc2c(Cl)cccc12)N1CCCNCC1
inactive: all assays above

CC(C)[C@@H]1CC[C@@H](C)C[C@@H]1P(=O)(c1ccccc1)c1ccccc1
inactive: all assays above

N[C@H](C(=O)O)[C@H](Cc1ccccc1)C(=O)O
inactive: all assays above

COC(=O)C(C)(N)Cc1ccc(O)cc1 (centres undefined)
not listed: [7]
inactive: all other assays above

O=[N+]([O-])c1cccc2cn[nH]c12
inactive: all assays above

CSc1nc(N)c2ncn([C@@H]3O[C@H](COP(=O)(O)OP(=O)(O)O)C(O)[C@H]3O)c2n1 (some centres undefined)
not listed: [6] | [8]
inactive: all other assays above

CCCOC(=O)c1c(-c2ccccc2)nc(CC)c(C(=O)SCC)c1CCC
inactive: all assays above

CCCCCCCCCCCCCCCCCCOC[C@H](COP(=O)([O-])OCC[N+](C)(C)C)OC
not listed: [6] | [8]
inactive: all other assays above

COc1cc2c(CCNC(C)=O)c[nH]c2cc1O
inactive: all assays above
